Compound activity (PubChem)
TCR activator: activates T cell receptor signaling | 330,000 tested, under 10 active | Potency, µM (titrated, usually from 9.22 µM), most hits filed as activators | primary human leukocytes, anti-CD3, IL-2 HTRF, 48 h
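Primary human leukocytes were stimulated with a-CD3 beads plus compounds for 48 hr without co-stimulation; secreted IL-2 was quantified by HTRF using a-IL-2-K (europium cryptate) and a-IL-2-d2, excited at 320nm with acceptor emission read at 665nm.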
Sfp PPTase inh: Sfp phosphopantetheinyl transferase inhibition. AID 1490. Potency, µM, actives largely listed as inhibitors. actives 3.5% (n = 310,000). Q9F4F7. Biochemical Sfp PPTase activity, qHTS;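 note: the enzyme is Sfp with the accession as filed and its product quenches rhodamine fluorescence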
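After 15 min at room temperature with compound, 15 nM Sfp received 5 uM rhodamine-CoA plus 12.5 uM BHQ-2-ybbR (50 mM Hepes pH 7.6, 10 mM MgCl2). Rate came from the fluorescence difference over 30 min, ex 525/em 598 nm.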
uPA generation: blocks generation of uPA at the cell surface | cell surface uPA generation assay, qHTS | Potency, µM (doses to about 38.3 µM), actives largely listed as inhibitors | actives 0.31% (n = 330,000); active = well fitted inhibition curve with a large enough effect; inconclusive = small, poorly fitted or top-dose-only effect; inactive = no such curve, though single readings can be large or run the other way; tested in mouse RAW 264.7 cells; note: nearly all actives have a fitted effect of over 55% in size
ClpP mod: qHTS Assay for Activators of ClpP | purified B. subtilis ClpP, FRET peptide cleavage, 20 min | Potency, µM (doses to about 57.5 µM) | actives 1.9% (n = 340,000) | AID 651965, 2013; active = well fitted falling curve with a large enough effect; inconclusive = small, poorly fitted or top-dose-only effect; inactive = no such curve, though single readings can be large or run the other way; note: the source files actives as falling curves though it sought activators and does not explain the sign; nearly all actives have a fitted effect of over 65% in size
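ClpP 10 microg/mL final, pH 8 Tris/KCl buffer with BSA, glycerol, Tween-20; compound pinned in; FRET-FV substrate; RT 20 min; Ex320/Em430; ΔFRET vs ADEP 5.8 microM, DMSO, no enzyme.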
A number is an active result. Hits are enriched below; roughly 4.2% of the tested compounds scored in any of these assays. Unless noted, calls come from the whole dose curve; as a rule, active = well fitted curve in the direction sought with a large enough effect; inconclusive = small, poorly fitted or top-dose-only effect, or another doubt; inactive = no such curve, though single readings can be large; an effect the other way counts as inactive or inconclusive.

Results for CCOC(=O)C1/C(=N\O)CC(C)(O)C(C(=O)OCC)C1c1ccc(OC)c(OC)c1 (stereo not given) ?
TCR activator: inactive; Sfp PPTase inh: inactive; uPA generation: inactive; ClpP mod: inactive

How did O=C(O)CCN1C(=O)/C(=C2\C(=O)N(Cc3ccccc3Cl)c3ccccc32)SC1=S do in these assays?
Sfp PPTase inh: inactive

What do the screens show for `S=P(c1ccc(N2CCOCC2)cc1N1CCOCC1)(N1CCOCC1)N1CCOCC1`?
TCR activator: inactive; Sfp PPTase inh: 35µM; uPA generation: inactive; ClpP mod: inactive

What do the screens show for `O=C(/C=C/c1cccc(O)c1)c1cccnc1`?
TCR activator: inactive; Sfp PPTase inh: inactive; uPA generation: inactive

Results for COc1cc2c(cc1OC)CN(C(=O)/C=C/c1cccs1)CC2 ?
TCR activator: inactive; Sfp PPTase inh: inactive; uPA generation: 3.16µM; ClpP mod: inactive

Results for CSc1nnc(-c2cc3c(s2)-c2ccccc2CC3)o1 ?
TCR activator: inactive; Sfp PPTase inh: 18µM; uPA generation: inactive; ClpP mod: inactive

Results for COc1cc(/C=N/NC(=O)c2ccncc2)c([N+](=O)[O-])cc1OC ?
TCR activator: inactive; Sfp PPTase inh: inactive; uPA generation: inactive; ClpP mod: inactive

Results for Cc1ccc(Cl)cc1N1CCN(C(=O)CSc2cc(=O)n(C)c3ccccc23)CC1 ?
ClpP mod: inactive

How did Cc1ccccc1C(=O)NNC(=O)/C=C\C(=O)O do in these assays?
TCR activator: inactive; Sfp PPTase inh: 22µM; uPA generation: inactive; ClpP mod: inactive

How did CCOCCCN(Cc1cc2cc(C)cc(C)c2[nH]c1=O)C(=O)N(CC)CC do in these assays?
Sfp PPTase inh: inactive; uPA generation: inactive; ClpP mod: inactive

What do the screens show for `O=C(CSc1nc2cc(S(=O)(=O)N3CCOCC3)ccc2o1)Nc1c(F)cccc1F`?
TCR activator: inactive; Sfp PPTase inh: 13µM; uPA generation: inactive

Results for O=C(Cc1cccs1)NCCS(=O)(=O)N1CCN(c2ccccc2F)CC1 ?
TCR activator: inactive; uPA generation: 3.2µM; ClpP mod: inactive

How did Clc1ccc(CCNc2ncnc3c2c(-c2ccccc2)cn3-c2ccccc2)cc1 do in these assays?
ClpP mod: 20µM

How did COc1ccccc1OCCC(=O)OCC(=O)Nc1ccc(Br)cc1 do in these assays?
TCR activator: inactive; Sfp PPTase inh: inactive; uPA generation: inactive; ClpP mod: 28µM

How did COc1ccccc1OCc1cc(C(=O)N2CCN(C)C(c3ccccc3)C2)no1 (stereo not given) do in these assays?
TCR activator: inactive; Sfp PPTase inh: inactive; uPA generation: inactive; ClpP mod: inactive

How did COc1cc(NC(=O)CCC(=O)Nc2ccc3nc(N4CCOCC4)cc(C)c3c2)cc(OC)c1OC do in these assays?
TCR activator: inactive; Sfp PPTase inh: inactive; uPA generation: inactive; ClpP mod: 25µM

How did Cc1cccc(C(=O)N/C(=C/c2ccco2)C(=O)N2CCCCCC2)c1 do in these assays?
TCR activator: inactive; Sfp PPTase inh: 50µM; uPA generation: inactive; ClpP mod: inactive

How did CCN(CC)S(=O)(=O)c1cc([N+](=O)[O-])ccc1NNC(=O)Nc1ccc(F)cc1 do in these assays?
TCR activator: inactive; Sfp PPTase inh: 45µM; uPA generation: inactive; ClpP mod: inactive

Results for C=C(C)c1cccc(C(C)(C)NC(=O)N2CCN(c3ccc(OC)cc3)CC2)c1 ?
TCR activator: inactive; Sfp PPTase inh: inactive; uPA generation: inactive; ClpP mod: 32µM

Results for CCN=c1scc(-c2ccco2)n1/N=C/c1ccc(OC)c(O)c1 ?
TCR activator: inactive; Sfp PPTase inh: 50µM; uPA generation: inactive; ClpP mod: inactive

How did O=C(c1ccncc1)N1CCN(C(=O)c2cccc3ccccc23)CC1 do in these assays?
TCR activator: inactive; Sfp PPTase inh: inactive; uPA generation: inactive; ClpP mod: 14µM

Results for O=C(Nc1cccc(Br)c1)Nc1nc2c(s1)CCCCCC2 ?
ClpP mod: inactive

How did CCCN1CCN(CC2=C(C(=O)OCC)C(c3ccc(OC(C)C)cc3)NC(=O)N2)CC1 (stereo not given) do in these assays?
ClpP mod: inactive

What do the screens show for `CC(C)c1nc2oc3c(=O)[nH]cnc3c2c2c1CCC2`?
TCR activator: inactive; Sfp PPTase inh: inactive; uPA generation: inactive; ClpP mod: 13µM

What do the screens show for `O=C(N/N=C\C=C\c1ccco1)C1COc2ccccc2O1` (stereo not given)?
TCR activator: inactive; Sfp PPTase inh: 40µM; uPA generation: inactive; ClpP mod: inactive

What do the screens show for `CN(C)NC(=S)NC1CCS(=O)(=O)C1` (stereo not given)?
TCR activator: inactive; Sfp PPTase inh: 79.4µM; uPA generation: inactive; ClpP mod: inactive

Results for CCCCCCNC(=O)CCCCCNS(=O)(=O)c1ccc(Br)cc1 ?
TCR activator: inactive; Sfp PPTase inh: inactive; uPA generation: inactive

What do the screens show for `CN1/C(=C\C=O)C(C)(C)c2ccccc21`?
TCR activator: inactive; Sfp PPTase inh: inactive; uPA generation: inactive

Results for CCCOc1ccccc1Cn1c(=O)sc2ccccc21 ?
ClpP mod: inactive

What do the screens show for `COc1ccc(/C=C/C(=O)Nc2nnc(C(C)C)s2)cc1OC`?
TCR activator: inactive; Sfp PPTase inh: inactive; uPA generation: inactive; ClpP mod: inconclusive

What do the screens show for `Cc1ccc(OCc2nc(-c3ccc(C(=O)N4CCN(c5ccccc5F)CC4)cc3)oc2C)cc1`?
ClpP mod: inactive

What do the screens show for `Cc1ccccc1CCNC(=O)c1cc2cc(S(=O)(=O)N3CCCCC3)ccc2n1C`?
ClpP mod: inactive

How did CC(C)CC(=O)Nc1ccc(C(=O)Cn2nc(C(=O)O)c3ccccc3c2=O)cc1 do in these assays?
TCR activator: inactive; Sfp PPTase inh: inconclusive; uPA generation: inactive; ClpP mod: 28µM

What do the screens show for `CCOc1ccc(C(=S)N2CCCC2)c(OCC)c1`?
TCR activator: inactive; Sfp PPTase inh: 50µM; uPA generation: inactive; ClpP mod: inactive

How did CC(=O)OCCCNc1cc(SCc2ccco2)c2nonc2c1[N+](=O)[O-] do in these assays?
TCR activator: inactive; Sfp PPTase inh: 25µM; uPA generation: inactive; ClpP mod: inactive

What do the screens show for `COc1ccc(OC2C=CC(C#Cc3ccc(F)cc3F)OC2CO)cc1` (stereo not given)?
Sfp PPTase inh: inactive

What do the screens show for `CC(C#N)Sc1ncnc2sc3c(c12)CCC3` (stereo not given)?
TCR activator: inactive; Sfp PPTase inh: inactive; uPA generation: inactive; ClpP mod: inactive

What do the screens show for `O=C(CSc1nc2ncccc2[nH]1)c1cccc([N+](=O)[O-])c1`?
TCR activator: inactive; Sfp PPTase inh: inactive; uPA generation: inactive; ClpP mod: inactive

How did COC(=O)/C=C\c1cc(O)ccc1O do in these assays?
Sfp PPTase inh: 50µM

What do the screens show for `CCOc1cc(/C=N/Nc2nn3cnnc3c3ccccc23)ccc1O`?
TCR activator: inactive; Sfp PPTase inh: inconclusive; uPA generation: inactive; ClpP mod: inactive

How did Cc1cnc(CNc2ccnc(-c3ccccc3CN(C)C)n2)cn1 do in these assays?
Sfp PPTase inh: inactive

Results for Cn1c2ccccc2c2c(C(=O)NCCCN3CCCC3=O)cn(C3CCCCC3)c(=O)c21 ?
TCR activator: inactive; Sfp PPTase inh: inactive; uPA generation: inactive; ClpP mod: 14.1µM
